From PubChem BioAssay AID1159580 (chemical genetic matrix, 2015)
Where “and” joins values, the source holds several entries; their conditions need not be identical. Equal entries are not always repeated. Out of some 5,500 compounds screened, about 2,000 (36%) were called active. Another 18% or so got no clear call; they are omitted. No stated cut-off is given here; in the data, active means normalized growth mostly below about 0.91 (no sharp cut-off); inconclusive means no clear call, values can overlap the other calls; inactive means mostly above about 0.92. The list shows a part of the results.

Experiment: chemical genetic growth profiling, strain panel (AID 1159580);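 further: tested at 20 µM; growth read once vehicle control cultures reached saturation at 30 °C; 1 = growth at the plate median or of vehicle wells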
Settings: S. cerevisiae deletion strains, growth OD

Measured: normalized growth

Cc1ccc(/C(=C\CN2CCCC2)c2ccccn2)cc1
inactive: locus YAL013W, strain DEP1, stronger effect = lower value 1.01 | locus YAL021C, strain ccr4, stronger effect = lower value 0.99 | locus YAL026C, strain drs2, stronger effect = lower value 0.992 | locus YAL030W, strain snc1, stronger effect = lower value 1.03 | locus YAL040C, strain CLN3, stronger effect = lower value 1.02 | locus YBL061C, strain skt5, stronger effect = lower value 1.02 | locus YBR009C, strain hhf1, stronger effect = lower value 0.971 | locus YBR021W, strain FUR4, stronger effect = lower value 1 | locus YBR023C, strain chs3, stronger effect = lower value 1.01 | locus YBR171W, strain sec66, stronger effect = lower value 1.02 | locus YBR229C, strain ROT2, stronger effect = lower value 1.01 | locus YBR231C, strain swc5, stronger effect = lower value 1.04 | locus YBR279W, strain paf1, stronger effect = lower value 0.991 | locus YCL011C, strain gbp2, stronger effect = lower value 0.99 | locus YCL016C, strain dcc1, stronger effect = lower value 0.975 | locus YCL029C, strain bik1, stronger effect = lower value 1 | locus YCL061C, strain MRC1 (second series), stronger effect = lower value 0.99 | locus YCL061C, strain MRC1, stronger effect = lower value 1.02 | locus YCL069W, strain vba3, stronger effect = lower value 1.01 | locus YCR088W, strain abp1, stronger effect = lower value 1.02 | locus YDL005C, strain med2, stronger effect = lower value 1.01 | locus YDL035C, strain GPR1, stronger effect = lower value 1.02 | locus YDL040C, strain nat1, stronger effect = lower value 1.01 | locus YDL074C, strain BRE1, stronger effect = lower value 1.01 | locus YDL101C, strain DUN1, stronger effect = lower value 1.01 | locus YDL134C, strain PPH21, stronger effect = lower value 1.01 | locus YDL185W, strain tfp1, stronger effect = lower value 1.01 | locus YDL192W, strain arf1, stronger effect = lower value 1 | locus YDR001C, strain nth1, stronger effect = lower value 1 | locus YDR069C, strain doa4, stronger effect = lower value 1.02 | locus YDR101C, strain arx1, stronger effect = lower value 0.997 | locus YDR137W, strain rgp1, stronger effect = lower value 0.993 | locus YDR150W, strain NUM1, stronger effect = lower value 1.02 | locus YDR159W, strain sac3, stronger effect = lower value 0.933 | locus YDR162C, strain NBP2, stronger effect = lower value 1.01 | locus YDR195W, strain ref2 0.993 | locus YDR297W, strain sur2, stronger effect = lower value 1.02 | locus YDR318W, strain mcm21, stronger effect = lower value 0.995 | locus YDR334W, strain swr1, stronger effect = lower value 0.991 | locus YDR335W, strain msn5, stronger effect = lower value 1.01 | locus YDR363W, strain ESC2, stronger effect = lower value 0.965 | locus YDR388W, stronger effect = lower value 0.998 | locus YDR392W, strain spt3, stronger effect = lower value 0.927 | locus YDR502C, strain sam2, stronger effect = lower value 0.995 | locus YEL003W, strain gim4, stronger effect = lower value 1.04 | locus YEL037C, strain rad23, stronger effect = lower value 1.01 | locus YEL061C, strain CIN8 (second series), stronger effect = lower value 1.01 | locus YEL061C, strain CIN8, stronger effect = lower value 1.01 | locus YER002W, strain NOP16, stronger effect = lower value 1 | locus YER015W, strain faa2, stronger effect = lower value 1.01 | locus YER016W, strain bim1, stronger effect = lower value 0.995 | locus YER110C, stronger effect = lower value 0.995 | locus YER111C, strain swi4, stronger effect = lower value 1 | locus YER155C, strain BEM2 (second series), stronger effect = lower value 1.05 | locus YER155C, strain BEM2, stronger effect = lower value 1 | locus YER167W, strain BCK2, stronger effect = lower value 1.01 | locus YFR010W, strain ubp6, stronger effect = lower value 1.01 | locus YGL078C, strain dbp3, stronger effect = lower value 0.993 | locus YGL086W, strain mad1, stronger effect = lower value 0.996 | locus YGL167C, strain pmr1, stronger effect = lower value 1.01 | locus YGL173C, strain kem1, stronger effect = lower value 1.04 | locus YGL227W, strain vid30, stronger effect = lower value 1.01 | locus YGL240W, strain doc1, stronger effect = lower value 1.03 | locus YGL248W, strain PDE1, stronger effect = lower value 1 | locus YGL253W, strain hxk2, stronger effect = lower value 0.98 | locus YGR078C, strain PAC10, stronger effect = lower value 1.01 and 0.984 | locus YGR135W, strain pre9, stronger effect = lower value 0.997 | locus YGR229C, strain SMI1, stronger effect = lower value 1.01 and 0.973 | locus YGR252W, strain gcn5, stronger effect = lower value 0.98 | locus YHR013C, strain ard1, stronger effect = lower value 0.999 | locus YHR027C, strain rpn1, stronger effect = lower value 1.01 | locus YHR030C, strain SLT2, stronger effect = lower value 1.02 and 0.995 | locus YHR079C, strain IRE1 (second series), stronger effect = lower value 0.998 | locus YHR079C, strain IRE1, stronger effect = lower value 1.02 | locus YHR094C, strain hxt1, stronger effect = lower value 0.999 | locus YHR129C, strain ARP1, stronger effect = lower value 1.01 | locus YHR142W, strain chs7, stronger effect = lower value 1.01 | locus YHR200W, strain rpn10, stronger effect = lower value 1 | locus YIL066C, strain RNR3, stronger effect = lower value 1.02 | locus YIL073C, strain SPO22, stronger effect = lower value 1.01 | locus YIL125W, strain kgd1, stronger effect = lower value 1 | locus YIR030C, strain dcg1, stronger effect = lower value 0.995 | locus YJL092W, strain hpr5, stronger effect = lower value 1.02 | locus YJL095W, strain BCK1 (second series), stronger effect = lower value 1.03 | locus YJL095W, strain BCK1, stronger effect = lower value 0.997 and 1.01 | locus YJL115W, strain asf1, stronger effect = lower value 1 | locus YJL129C, strain trk1, stronger effect = lower value 1.03 | locus YJL134W, strain LCB3, stronger effect = lower value 1.01 | locus YJL154C, strain vps35, stronger effect = lower value 1.01 | locus YJL164C, strain tpk1, stronger effect = lower value 0.979 | locus YJL166W, strain qcr8, stronger effect = lower value 1.04 | locus YJL168C, strain set2, stronger effect = lower value 1 | locus YJL187C, strain SWE1 (second series), stronger effect = lower value 1.02 | locus YJL187C, strain SWE1, stronger effect = lower value 1.02 | locus YJR043C, strain POL32, stronger effect = lower value 0.991 | locus YJR066W, strain TOR1, stronger effect = lower value 0.955
